Mdm2 MdmX PPI = human Mdm2/MdmX binding inhibition; O15151+Q00987; SaOS-2 split-luciferase Mdm2/MdmX complementation, luminescence; inhibition, % at 8 µM; hit rate 3% among 330,000;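 active = inhibition of at least 50% at 8 µM in the primary screen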
CF NFkB block = cystic fibrosis NF-kB activation inhibition; KKLEB NF-kB-GFP reporter, PAF-induced, GFP fluorescence overnight; inhibition, % at 5 µM; hit rate 0.86% among 360,000;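 active = at least 50% inhibition at 5 µM, scaled per plate between neutral and stimulator controls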;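 note: PAF is a Pseudomonas aeruginosa culture filtrate used as stimulus; plate controls were PAF-stimulated DMSO wells for no effect and unstimulated DMSO wells for full effect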
Peg3 promoter = Peg3 promoter activity inhibition. inhibition, % at 20 µM. HeLa PEG-Prom luciferase reporter, luminescence, overnight. hit rate 1.7% among 360,000;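 active = inhibition of at least 50% at 20 µM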
HIF-2a inh = HIF-2a inhibition; 786-0 RCC cells HIF-2a reporter, luciferase luminescence, overnight; inhibition, % at 18.8 µM; hit rate 0.72% among 360,000; AID 624352;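 active = inhibition of the luminescence signal of 40% or more relative to plate controls, in a single-dose primary screen at 18.75 µM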
KKLEB cytotox = counter-screen for CF NF-kB inhibitors: cytotoxicity. KKLEB CF airway cells viability, ATPlite luminescence, overnight; hits give low values; cells stimulated with P. aeruginosa culture filtrate. hit rate 0.36% among 360,000. activity change (cytotoxicity), % at 5 µM;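 active = corrected activity change at or below -50% at 5 µM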
ABHD5-PLIN5 inh = blocks binding of human ABHD5 to perilipin-5; Q00G26+Q8WTS1; Split G. princeps luciferase complementation, luminescence, 4 h; inhibition, % at 4 µM; hit rate 0.78% among 360,000; AID 602281;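 active = inhibition above the mean inhibition across every tested compound plus 3 SD, cut at about 22% in these data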;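 note: 0% = DMSO only wells and the 100% control is not disclosed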
Mdm2-MdmX conf = human Mdm2/MdmX binding inhibition, confirmed; shares compounds with Mdm2 MdmX PPI; luminescent assay; inhibition, % at 8 µM; hit rate 55% among 10,000; in the data active = inhibition above about 40%
Full FLuc ctr = full-length luciferase inhibition in Mdm2/MdmX counter-screen; shares compounds with Mdm2 MdmX PPI; inhibition, % at 8 µM; SaOS-2 full-length luciferase counterscreen, luminescence; hit rate 77% among 6,200;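 active = mean inhibition at 8 µM reaching about 37%, which flags the compound as non-specific, limit read from the data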;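 note: p53-null SaOS-2 cells with luciferase driven by a doxycycline-inducible promoter; compound on cells about two nights before reading with doxycycline added after day one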
* = called active by the depositor; / = no result given. Rows were chosen to be rich in hits. Some 4.6% of all compounds tested hit in one or more screens of this group.

SMILES	Mdm2 MdmX PPI	CF NFkB block	Peg3 promoter	HIF-2a inh	KKLEB cytotox	ABHD5-PLIN5 inh	Mdm2-MdmX conf	others
Oc1c(C(c2ccc(Cl)cc2)N2CCCC2)cc(Cl)c2cccnc12 (configuration not stated)	80*	31	29	25	-26	-1	72*	Full FLuc ctr=33
CC(C)N(C)c1ncnc2c1ncn2[C@H]1CN(C2CCCC2)C[C@@H](CO)O1	/	-1	0	5	3	-2	/
Cc1ccc(Cl)cc1N1CCN(C(=O)c2cc3c(=O)n(C)c4ccccc4c3n2C)CC1	98*	5	28	-22	-12	-5	86*	Full FLuc ctr=67*
CCN(CC)CCn1c(SCC(=O)NCc2ccccc2)nc2c(sc3ccccc32)c1=O	75*	2	0	2	10	-6	28
CN(C)CCCNC(=O)C[C@H]1C[C@H](C(=O)N2CCCCC2)[C@@]2(CCc3ccccc3)c3[nH]c4cc(-c5ccco5)ccc4c3CCN2C1=O	59*	31	95*	-15	-35	22*	53*	Full FLuc ctr=45*
OCC[C@H]1C[C@@H](O)[C@H](O)[C@]2(Cc3ccccc3CO2)O1	-30	2	8	2	3	4	/
C[C@]12c3[nH]c4cc(-c5ccco5)ccc4c3CCN1C(=O)[C@@H](CC(=O)NCc1cccc(C(F)(F)F)c1)C[C@@H]2C(=O)N1CCCCC1	85*	19	35	0	-5	21	-1
CC(Oc1cc2oc(=O)c3c(c2cc1Cl)CCC3)C(=O)NCc1ccccn1 (configuration not stated)	-2	14	-2	4	-2	-8	/
COc1ccc(/C=N/NC(=O)c2cccnc2)cc1COc1ccc([N+](=O)[O-])c(C)c1	52*	-17	14	-25	10	2	55*	Full FLuc ctr=48*
O=C1C(=NO)CC(c2ccccc2)N1c1ccccc1 (configuration not stated)	/	2	-2	-9	6	-2	/
O=C1Nc2ccc(Br)cc2/C1=N\N=C\C1=C(N2CCOCC2)C(=C/c2ccccc2)/CC1	/	13	30	14	8	-2	/
Cc1nc(N/N=C/c2ccc(O)cc2)c2cnn(-c3ccccc3)c2n1	59*	-29	-20	-75	-8	2	-3
COc1ccccc1NC(=O)c1ccc2c(O)c(S(=O)(=O)c3ccccc3)c(=O)[nH]c2c1	-11	15	2	-8	3	-3	/
COc1cccc(/C=C/C(=O)Nc2ccc(C(=O)Nc3cccc(S(N)(=O)=O)c3)cc2)c1OC	71*	-1	-13	-12	-18	2	19
O=C(CCCN1C(=O)/C(=C\c2ccccc2)SC1=S)N1CCOCC1	51*	10	19	22	-4	-3	20
COc1ccc2c(c1OC)OCC2C (configuration not stated)	/	-1	23	14	-4	-6	/
CCC(=Cc1ccccc1OC)c1ccncc1	/	-2	8	2	-12	6	/
COc1ccc(C(=O)N/C(=C\c2cn(C)c3ccccc23)C(=O)NCCCN2CCOCC2)cc1	6	12	-19	8	5	-3	/
Cc1cc(C(=O)COC(=O)C2=NNC(=O)CC2)c(C)n1-c1ccccc1	23	-10	-18	10	7	-1	/
CCCN(CCC)CCCNC(=S)Nc1ccc2nc(N3CCN(CC)CC3)cc(C)c2c1	53*	10	5	14	-17	2	30
O=C(Cn1nnc(-c2ccccc2)n1)N/N=C/c1cc([N+](=O)[O-])ccc1O	53*	17	8	10	-29	4	12
COc1cc(C(=O)Nc2ccc3c(c2)ncn3C)cc(OC)c1OC	55*	5	10	3	0	-1	55*	Full FLuc ctr=58*
CCOC(=O)c1cnc(-n2nc(C)cc2C)nc1NC1CCCCC1	86*	-6	13	9	-5	-7	92*	Full FLuc ctr=30
COc1ccc(-c2sc3cc4c(cc3c2-c2ccc(OCCN3CCCCC3)cc2)OCO4)cc1	70*	72*	90*	11	-78*	-5	24
COc1ccc(-n2nnnc2CNC(=O)C(=O)c2c[nH]c3ccccc23)cc1	-3	-18	12	11	-4	8	/

Assay outcomes (PubChem)
